Assay results: the supplement of paper PMC10849652
About 7,900 targets were measured; listed, in parts, are those with a hit and a random draw of the rest. About 0.6% of all pairs of compound and target were hits. A number with no mark means an inactive call.

What was measured:
Assay in all cases: log2 fold change, soluble protein after heating vs DMSO (PISA); higher = thermal stabilisation; K562 cells, 10 uM, 30 min; active = over 0.2 and 3.5 SD of the protein, either way, in both replicates (recomputed)
erlotinib = compound: C#Cc1cccc(Nc2ncnc3cc(OCCOC)c(OCCOC)cc23)c1 [erlotinib]
In short: (§1)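 Values are thermal stability changes relative to control samples and are taken from duplicates. They are stated as log2 fold changes. Before quantification by TMTpro 16plex LC-MS/MS with equalised channel sums, K562 cells at 2×10^6 cells/mL were treated with 10 μM compound for 30 min, heated in aliquots for 3 min across 48°C-58°C, pooled, extracted in PBS with 0.5% NP-40 at 4°C, and centrifuged at 21,000xg for 90 min to give the soluble supernatant.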

[1] = compound: C/C(=N\NC(=O)C1=CC(=CC=C1)S(=O)(=O)N2CCOCC2)/C3=C(C=CC(=C3)Cl)O
In short: as §1

[2] = compound: C1=CC(=C(C=C1Cl)C2=NC3=NC=CN=C3C(=N2)NC4=CC=NC=C4)F
In short: as §1

[3] = compound: C1=CC(=CC=C1C2=NC3=C(N2)C=C(C=C3)C(=O)N)OC4=CC=C(C=C4)Cl
In short: as §1

[4] = compound: C1=CC2=C(C=CC(=C2)/C=C\3/C(=O)NC(=NCC4=CC=CS4)S3)N=C1
In short: as §1

[5] = compound: C1=CC2=NC=CN=C2C=C1/C=C/3\C(=O)NC(=O)S3
In short: as §1

[6] = compound: C1=CC=C(C=C1)C2=NC(=C(N2)C3=CC=NC=C3)C4=CC(=C(C=C4)Cl)O
In short: as §1

[7] = compound: C1=CC=C2C(=C1)C3=NNC4=CC=CC(=C43)C2=O
In short: as §1

[8] = compound: C1CCN(C1)C(=O)NC2=CC=CC(=C2)NC3=NC=C(C(=N3)NCCC4=CN=CN4)Br
In short: as §1

[9] = compound: C1CN(CCC1(CC2=CC=C(C=C2)Cl)N)C3=NC=NC4=C3C=CN4
In short: as §1

Sequence of UniProt Q9NYQ8 (Q9NYQ8 whole entry, looked up): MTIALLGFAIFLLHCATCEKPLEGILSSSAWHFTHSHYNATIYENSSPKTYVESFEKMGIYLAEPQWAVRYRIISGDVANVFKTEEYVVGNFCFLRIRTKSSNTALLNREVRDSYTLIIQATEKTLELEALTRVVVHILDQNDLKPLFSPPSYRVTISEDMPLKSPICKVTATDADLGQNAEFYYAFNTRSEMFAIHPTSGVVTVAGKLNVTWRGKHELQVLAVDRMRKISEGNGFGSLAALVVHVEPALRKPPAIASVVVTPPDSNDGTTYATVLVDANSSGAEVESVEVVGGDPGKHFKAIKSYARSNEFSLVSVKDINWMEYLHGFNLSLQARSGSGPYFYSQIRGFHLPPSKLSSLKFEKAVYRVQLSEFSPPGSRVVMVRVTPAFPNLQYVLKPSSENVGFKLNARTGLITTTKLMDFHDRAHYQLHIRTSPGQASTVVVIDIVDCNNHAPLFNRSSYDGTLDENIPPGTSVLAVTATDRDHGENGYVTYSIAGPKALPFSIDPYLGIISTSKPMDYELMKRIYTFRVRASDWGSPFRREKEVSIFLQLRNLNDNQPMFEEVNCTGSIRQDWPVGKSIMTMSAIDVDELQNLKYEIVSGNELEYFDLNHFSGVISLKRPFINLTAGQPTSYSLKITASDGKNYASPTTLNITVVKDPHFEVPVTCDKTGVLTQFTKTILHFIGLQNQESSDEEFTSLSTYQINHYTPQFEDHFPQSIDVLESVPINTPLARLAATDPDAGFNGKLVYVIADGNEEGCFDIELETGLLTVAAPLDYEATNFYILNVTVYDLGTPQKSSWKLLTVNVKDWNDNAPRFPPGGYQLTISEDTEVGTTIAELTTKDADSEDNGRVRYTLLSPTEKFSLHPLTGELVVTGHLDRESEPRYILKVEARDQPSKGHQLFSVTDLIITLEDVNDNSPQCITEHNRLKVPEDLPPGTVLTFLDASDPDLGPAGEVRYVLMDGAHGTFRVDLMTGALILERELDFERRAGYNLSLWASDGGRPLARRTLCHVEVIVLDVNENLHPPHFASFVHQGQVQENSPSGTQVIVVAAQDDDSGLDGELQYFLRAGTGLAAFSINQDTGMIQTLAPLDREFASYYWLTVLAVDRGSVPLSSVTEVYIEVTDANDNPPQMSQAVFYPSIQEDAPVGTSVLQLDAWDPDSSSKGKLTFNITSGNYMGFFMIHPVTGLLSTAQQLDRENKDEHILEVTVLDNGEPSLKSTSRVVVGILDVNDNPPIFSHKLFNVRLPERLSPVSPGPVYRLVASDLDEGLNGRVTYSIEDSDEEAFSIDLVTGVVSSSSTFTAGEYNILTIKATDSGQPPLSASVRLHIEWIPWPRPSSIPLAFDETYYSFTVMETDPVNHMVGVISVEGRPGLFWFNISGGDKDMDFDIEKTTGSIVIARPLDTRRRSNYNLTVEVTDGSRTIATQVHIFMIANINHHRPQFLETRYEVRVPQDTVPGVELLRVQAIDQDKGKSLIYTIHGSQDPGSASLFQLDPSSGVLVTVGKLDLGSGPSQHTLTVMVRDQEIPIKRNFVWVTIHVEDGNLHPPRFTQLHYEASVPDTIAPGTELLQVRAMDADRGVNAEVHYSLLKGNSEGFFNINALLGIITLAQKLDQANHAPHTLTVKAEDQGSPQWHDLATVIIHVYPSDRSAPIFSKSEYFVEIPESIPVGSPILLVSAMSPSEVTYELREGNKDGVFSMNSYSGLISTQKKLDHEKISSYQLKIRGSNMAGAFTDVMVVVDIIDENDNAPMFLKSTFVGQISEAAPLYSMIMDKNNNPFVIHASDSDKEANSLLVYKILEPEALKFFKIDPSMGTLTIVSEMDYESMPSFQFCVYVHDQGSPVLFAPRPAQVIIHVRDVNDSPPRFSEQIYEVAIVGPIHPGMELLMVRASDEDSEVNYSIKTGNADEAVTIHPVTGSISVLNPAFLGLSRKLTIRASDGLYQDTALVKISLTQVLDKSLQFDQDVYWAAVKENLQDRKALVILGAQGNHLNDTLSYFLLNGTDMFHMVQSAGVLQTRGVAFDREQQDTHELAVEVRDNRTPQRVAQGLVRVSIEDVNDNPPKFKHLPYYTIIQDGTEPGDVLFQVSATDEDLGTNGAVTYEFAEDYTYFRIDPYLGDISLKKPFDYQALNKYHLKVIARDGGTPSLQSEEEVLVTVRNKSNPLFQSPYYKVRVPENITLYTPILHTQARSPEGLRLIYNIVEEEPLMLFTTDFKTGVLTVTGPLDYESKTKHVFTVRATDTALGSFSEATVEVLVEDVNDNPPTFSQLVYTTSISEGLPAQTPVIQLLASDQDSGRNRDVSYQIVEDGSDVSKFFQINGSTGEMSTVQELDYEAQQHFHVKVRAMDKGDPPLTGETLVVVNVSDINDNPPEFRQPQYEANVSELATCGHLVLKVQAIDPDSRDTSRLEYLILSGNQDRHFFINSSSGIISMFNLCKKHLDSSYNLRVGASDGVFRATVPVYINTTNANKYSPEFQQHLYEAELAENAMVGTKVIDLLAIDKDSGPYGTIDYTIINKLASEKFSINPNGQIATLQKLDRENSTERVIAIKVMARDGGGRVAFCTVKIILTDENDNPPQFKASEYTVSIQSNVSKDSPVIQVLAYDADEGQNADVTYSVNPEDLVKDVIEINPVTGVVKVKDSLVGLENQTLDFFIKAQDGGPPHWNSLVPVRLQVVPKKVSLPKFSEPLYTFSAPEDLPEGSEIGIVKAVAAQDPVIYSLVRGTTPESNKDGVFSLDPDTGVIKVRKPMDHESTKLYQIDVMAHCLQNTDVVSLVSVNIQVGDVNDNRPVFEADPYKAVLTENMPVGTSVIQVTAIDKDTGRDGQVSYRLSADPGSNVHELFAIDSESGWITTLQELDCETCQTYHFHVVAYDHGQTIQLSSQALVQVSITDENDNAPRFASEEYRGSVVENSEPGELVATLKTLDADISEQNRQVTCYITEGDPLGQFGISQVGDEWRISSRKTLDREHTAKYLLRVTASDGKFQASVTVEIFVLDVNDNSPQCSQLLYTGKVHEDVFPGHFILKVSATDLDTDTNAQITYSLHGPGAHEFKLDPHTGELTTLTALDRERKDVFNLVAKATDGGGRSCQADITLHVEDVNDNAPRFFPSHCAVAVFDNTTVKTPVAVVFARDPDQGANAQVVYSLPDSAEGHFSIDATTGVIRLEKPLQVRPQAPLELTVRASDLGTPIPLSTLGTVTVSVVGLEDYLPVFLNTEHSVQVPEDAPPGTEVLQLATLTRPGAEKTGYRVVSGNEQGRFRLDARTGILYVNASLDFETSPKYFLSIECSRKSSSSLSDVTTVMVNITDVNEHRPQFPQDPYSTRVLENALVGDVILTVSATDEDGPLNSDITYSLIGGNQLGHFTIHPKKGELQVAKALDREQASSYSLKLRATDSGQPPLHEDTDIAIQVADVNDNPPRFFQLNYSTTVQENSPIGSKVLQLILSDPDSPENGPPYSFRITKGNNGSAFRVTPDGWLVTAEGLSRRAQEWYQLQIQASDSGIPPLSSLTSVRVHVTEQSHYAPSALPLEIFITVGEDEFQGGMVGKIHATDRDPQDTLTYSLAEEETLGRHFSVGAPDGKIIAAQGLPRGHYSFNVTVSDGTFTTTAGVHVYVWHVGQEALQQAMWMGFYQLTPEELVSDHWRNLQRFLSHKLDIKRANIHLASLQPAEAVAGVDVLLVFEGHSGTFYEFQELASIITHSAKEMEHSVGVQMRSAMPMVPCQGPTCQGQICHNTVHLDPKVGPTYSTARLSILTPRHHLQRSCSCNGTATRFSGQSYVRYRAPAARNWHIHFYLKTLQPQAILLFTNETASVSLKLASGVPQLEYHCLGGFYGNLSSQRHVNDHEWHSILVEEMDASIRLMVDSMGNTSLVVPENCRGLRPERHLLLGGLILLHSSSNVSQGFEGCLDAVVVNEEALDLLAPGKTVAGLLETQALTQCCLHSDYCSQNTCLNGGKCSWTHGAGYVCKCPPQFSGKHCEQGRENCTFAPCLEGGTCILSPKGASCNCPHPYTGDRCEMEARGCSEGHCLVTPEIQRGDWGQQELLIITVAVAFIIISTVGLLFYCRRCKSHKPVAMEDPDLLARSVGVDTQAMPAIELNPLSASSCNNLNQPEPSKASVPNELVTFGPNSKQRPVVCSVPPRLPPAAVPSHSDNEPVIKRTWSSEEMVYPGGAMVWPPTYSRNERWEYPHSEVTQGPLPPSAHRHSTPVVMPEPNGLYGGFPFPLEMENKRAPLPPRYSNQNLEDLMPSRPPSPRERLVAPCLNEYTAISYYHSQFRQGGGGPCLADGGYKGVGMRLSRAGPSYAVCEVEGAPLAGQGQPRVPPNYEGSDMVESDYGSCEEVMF
Sequence of UniProt Q9Y3I1 (Q9Y3I1 whole entry, looked up): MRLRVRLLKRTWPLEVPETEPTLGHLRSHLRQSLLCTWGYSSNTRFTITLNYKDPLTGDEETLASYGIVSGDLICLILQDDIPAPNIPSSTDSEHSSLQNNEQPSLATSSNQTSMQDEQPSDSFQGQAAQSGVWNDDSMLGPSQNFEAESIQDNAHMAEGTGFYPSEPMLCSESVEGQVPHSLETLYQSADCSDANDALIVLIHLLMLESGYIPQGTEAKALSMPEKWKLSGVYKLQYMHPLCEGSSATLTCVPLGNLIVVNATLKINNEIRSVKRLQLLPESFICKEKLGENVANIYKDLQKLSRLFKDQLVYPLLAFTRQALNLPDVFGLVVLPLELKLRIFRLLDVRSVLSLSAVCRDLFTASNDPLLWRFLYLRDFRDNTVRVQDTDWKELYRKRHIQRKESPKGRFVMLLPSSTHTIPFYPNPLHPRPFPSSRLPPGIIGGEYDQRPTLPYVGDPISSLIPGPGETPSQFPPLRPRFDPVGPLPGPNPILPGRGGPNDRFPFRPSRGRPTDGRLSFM
Sequence of UniProt P05114 (P05114 whole entry, looked up): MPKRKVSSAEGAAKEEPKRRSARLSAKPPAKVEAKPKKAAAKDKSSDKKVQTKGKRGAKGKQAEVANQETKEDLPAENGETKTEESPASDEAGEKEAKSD
Sequence of UniProt Q9H4G4 (Q9H4G4 whole entry, looked up): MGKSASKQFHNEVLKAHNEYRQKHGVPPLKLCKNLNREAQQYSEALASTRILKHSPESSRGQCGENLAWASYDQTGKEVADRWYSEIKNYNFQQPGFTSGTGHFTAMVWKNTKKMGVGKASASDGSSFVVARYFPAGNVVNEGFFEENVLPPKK

Target	log2 fold change (erlotinib)	log2 fold change [1]	log2 fold change [2]	log2 fold change [3]	log2 fold change [4]	log2 fold change [5]	log2 fold change [6]	log2 fold change [7]	log2 fold change [8]	log2 fold change [9]
HEXA (UniProt P06865)	0.012	-0.012	0.013	0.007	0.024	0.004	-0.003	-0.023	0.01	0.007
HMGN1 (UniProt P05114)	-0.069	-0.114	-0.011	0.066	-0.114	0.045	-0.062	-0.059	0.029	-0.028
GLA (UniProt P06280)	0.016	0.019	-0.018	-0.021	-0.018	-0.017	-0.034	-0.032	0.026	0.045
IFNGR1 (UniProt P15260)	0.256	0.003	0.156	-0.208	-0.033	-0.033	-0.066	-0.035	0.048	0.247
GAPVD1 isoform 6 (UniProt Q14C86)	0.008	0.133	-0.036	-0.043	0.033	0.007	0.002	0.037	-0.012	-0.041
GLIPR2 (UniProt Q9H4G4)	0.039	0.054	-0.035	0.15	0.023	-0.019	-0.062	-0.028	0.045	-0.058
HIC2 (UniProt Q96JB3)	0.128	0	-0.17	0.028	-0.159	-0.08	0.012	-0.266	-0.023	-0.09
GEMIN5 (UniProt Q8TEQ6)	-0.007	0.066	-0.049	0.023	0.037	0.045	0.01	0.01	0.015	0.017
HNRNPH2 (UniProt P55795)	0.019	0.17	0.037	-0.028	0.112	-0.031	-0.047	-0.016	-0.068	0.024
FAM91A1 (UniProt Q658Y4)	0.005	0.019	0.168	0.082	0.019	-0.017	-0.033	0.069	-0.057	-0.152
FOXK1 (UniProt P85037)	0.113	0	0.054	-0.307	0.425	0.355	-0.075	0.61	0.394	0.352
GABARAPL2 (UniProt P60520)	0.065	0.013	0.021	-0.02	0.072	0.016	0.077	0.008	-0.027	-0.021
FBXO3 (UniProt Q9UK99)	0.01	0.044	0.141	-0.018	-0.038	0.062	0.112	-0.003	-0.029	0.002
GDPD1 (UniProt Q8N9F7)	0.077	0.024	-0.061	-0.018	-0.015	0.01	0.048	-0.018	-0.037	0.024
FBXO7 (UniProt Q9Y3I1)	0.039	0.033	0.014	-0.055	0.033	-0.038	0.001	-0.014	0.005	0
GHDC (UniProt Q8N2G8)	0.062	0.046	-0.002	0.013	0.011	0.003	-0.021	-0.008	-0.009	0.06
FBXO42 (UniProt Q6P3S6)	0.026	-0.006	-0.002	0.025	0.025	0.055	0.051	-0.006	-0.05	-0.024
GALNT11 (UniProt Q8NCW6)	0.088	-0.019	0.033	-0.009	0.122	0.118	-0.034	0.043	-0.025	0.014
HMG20A (UniProt Q9NP66)	-0.005	0.125	-0.09	0.017	-0.281	-0.009	0.429 (active)	0.001	-0.013	0.006
FAT2 (UniProt Q9NYQ8)	0.115	–	0.26	-0.098	–	0.096	0	–	-0.166	0.186
GAB2 (UniProt Q9UQC2)	-0.035	0.149	-0.033	0.231	-0.04	–	-0.294	-0.196	-0.29	0.012
